Test results from PubChem BioAssay (NCI).
Several values for one entry are separate records, joined by “and”; a condition that tells them apart may be missing. Equal entries are not always repeated. Compounds without any hit were thinned out: in the full panel of roughly 83,000, 20% have a hit.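 Results are percent growth after 48 hours of single-concentration exposure. 100 means growth as in untreated cells, lower positive values show inhibition; negative values down to -100 show cell death.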 Activity calls are given as the source filed them.

Columns and labels:
Assay in all cases: NCI-60 one-dose screen, 48 h (100 = growth as untreated, 0 = no growth, -100 = all killed)
SR leukemia = system: SR leukemia
RPMI-8226 leukemia = system: RPMI-8226 leukemia
OVCAR-8 ovarian = settings: 10 µM
OVCAR-5 ovarian = system: OVCAR-5 ovarian
OVCAR-4 ovarian = system: OVCAR-4 ovarian
SK-OV-3 ovarian = system: SK-OV-3 ovarian
IGROV1 ovarian = system: IGROV1 ovarian
OVCAR-3 ovarian = system: OVCAR-3 ovarian
HS 578T breast = system: HS 578T breast
NCI/ADR-RES ovarian = system: NCI/ADR-RES ovarian
Protocol: Growth inhibition of the NCI/ADR-RES human […] tumor cell line is measured as a screen for anti-cancer activity. Cells are grown in 96 well plates and exposed to the test compound for 48 hours. Compounds are tested at a single concentration, which is 10^-5 M for most compounds. The reported endpoint is percent growth (GI% or GIPRCNT), where numbers from 0 - 100% represent growth inhibition, and numbers from -100% - 0 represent cell death. For example, a value of 40 represents 60% growth inhibition. A value of 0 means no net growth occurred over the course of the experiment. A value of -40 indicates 40% of cells at the beginning of the experiment died by the end of the experiment. A value of -100 means all cells are dead at the end of the experiment.
NCI-60 Human Tumor Cell Lines Screen was performed using the standard one-dose NCI protocol, which is described in more detail at https://dtp.cancer.gov/discovery_development/nci-60/default.htm.
Compounds with GIPRCNT values below 10 were considered active. Activity score was based on GIPRCNT using the following formula: […]
Score is 0 for GIPRCNT values of 100 or above, 50 for GIPRCNT values of 0, and 100 for GIPRCNT values of -100.

Measured: growth

CC[C@@]1(O)C(=O)OCc2c1cc1n(c2=O)Cc2cc3c(CN(C)C)c(O)ccc3nc2-1
inactive: OVCAR-4 ovarian; 10 µM 14% | SK-OV-3 ovarian; 10 µM 10.6% and 20.4% | IGROV1 ovarian; 10 µM 15.3% | HS 578T breast; 10 µM 28.5%
13.9% (inactive) and 5.76% (active): NCI/ADR-RES ovarian; 10 µM
active: SR leukemia; 10 µM -5.49% | RPMI-8226 leukemia; 10 µM -28.3% | OVCAR-8 ovarian 3.57% | OVCAR-3 ovarian; 10 µM -21.7% and -9.74%
8.58% (active) and 13.8% (inactive): OVCAR-5 ovarian; 10 µM

COc1ccc2sc3cccc(NCCN(C)C)c3c(=O)c2c1
40.9% (inactive) and 7.16% (active): OVCAR-8 ovarian
53.1% (inactive) and 9.58% (active): OVCAR-5 ovarian; 10 µM
active: SR leukemia; 10 µM -31.7%
57.2% (inactive) and 3.91% (active): SK-OV-3 ovarian; 10 µM
81.2% (inactive) and 8.98% (active): HS 578T breast; 10 µM
70.2% (inactive) and -6.71% (active): RPMI-8226 leukemia; 10 µM
inactive: OVCAR-3 ovarian; 10 µM 61.6% and 22.1% | NCI/ADR-RES ovarian; 10 µM 48.5% and 14.7%
64.7% (inactive) and -8.94% (active): OVCAR-4 ovarian; 10 µM
41.2% (inactive) and -2.42% (active): IGROV1 ovarian; 10 µM

CN(Cc1cnc2nc(N)nc(N)c2n1)c1ccc(C(=O)N[C@@H](CCC(=O)O)C(=O)O)cc1
active: NCI/ADR-RES ovarian; 10 µM 7.09%
inactive: SR leukemia; 2.5 µM 32% | SR leukemia; 10 µM 26.8% | RPMI-8226 leukemia; 2.5 µM 33.9% | RPMI-8226 leukemia; 10 µM 41.7% | OVCAR-5 ovarian; 2.5 µM 41.1% | OVCAR-5 ovarian; 10 µM 27.2% | OVCAR-4 ovarian; 2.5 µM 93.4% | OVCAR-4 ovarian; 10 µM 105% | SK-OV-3 ovarian; 2.5 µM 75% | SK-OV-3 ovarian; 10 µM 56.2% | IGROV1 ovarian; 2.5 µM 38.7% | IGROV1 ovarian; 10 µM 21% | OVCAR-3 ovarian; 2.5 µM 54.2% | OVCAR-3 ovarian; 10 µM 47.8% | HS 578T breast; 2.5 µM 27.4% | NCI/ADR-RES ovarian; 2.5 µM 29%

CC/C(=C(\c1ccccc1)c1ccc(OCCN(C)C)cc1)c1ccccc1
inactive: OVCAR-8 ovarian 60.5% | OVCAR-4 ovarian; 10 µM 46.3% | SK-OV-3 ovarian; 10 µM 76.8% | SK-OV-3 ovarian; 12.5 µM 32.6% | IGROV1 ovarian; 10 µM 41.2% | OVCAR-3 ovarian; 10 µM 52.9% | HS 578T breast; 10 µM 60.5% | NCI/ADR-RES ovarian; 10 µM 43.2%
active: SR leukemia; 10 µM -18.9% | SR leukemia; 12.5 µM -27.2% | RPMI-8226 leukemia; 10 µM -28.3% | RPMI-8226 leukemia; 12.5 µM -38.1% | OVCAR-5 ovarian; 12.5 µM -83.1% | OVCAR-4 ovarian; 12.5 µM 2.45% | IGROV1 ovarian; 12.5 µM -20.4% | OVCAR-3 ovarian; 12.5 µM -6.16% | HS 578T breast; 12.5 µM -70.9% | NCI/ADR-RES ovarian; 12.5 µM -41.2%
